Results from the supplement of paper PMC11577813, “Eurasian spruce bark beetle detects lanierone using a highly expressed specialist odorant receptor, present in several functional sensillum types” (BMC Biology, 2024).
± gives the standard deviation of the averaged measurements.

Test system: lanierone-responsive B-neuron OSN class (ItypOR36)
Test: net action potential response of lanierone B-neuron (blank-subtracted) (spikes/s (Hz)); higher = stronger excitation
Settings: 10 µg on filter paper, neuron: B neuron (small spike amplitude)
Method: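 Single sensillum recordings from antennal olfactory sensilla of live adult Ips typographus. Each compound was 10 µg in paraffin oil, delivered as a 0.5 s puff. Net response = spikes in the first 0.5 s of response minus the 0.5 s pre-stimulus count, doubled to give Hz, with blank response subtracted. Values are for the small-spike lanierone-responsive B-neuron (putatively expressing ItypOR36), recorded in sensilla co-housing the A-neuron class; N = 1-4, averaged.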

[1] = co-localized A-neuron class: (4S)-cis-verbenol
[2] = co-localized A-neuron class: (5S,7S)-trans-conophthorin
[3] = co-localized A-neuron class: (+)-isopinocamphone
[4] = co-localized A-neuron class: (+)-trans-4-thujanol
[5] = co-localized A-neuron class: ipsdienol
[6] = co-localized A-neuron class: myrcene
[7] = co-localized A-neuron class: p-cymene

Row | Structure (SMILES) | net action potential response [1] | net action potential response [2] | net action potential response [3] | net action potential response [4] | net action potential response [5] | net action potential response [6] | net action potential response [7]
1 | C=CCc1ccc(OC)c(OC)c1 [Eugenol methyl ether] | 0 ± 8.7 | -3 ± 5 | 4.67 ± 9 | -2 ± 1.6 | -1.33 ± 5 | 0 | -3.33 ± 9.4
2 | COc1ccc(C)cc1 [4-Methyl anisole] | -1.33 ± 8.3 | 2 ± 3.5 | 2.67 ± 1.1 | -2 ± 6.7 | 0.667 ± 10 | -8 | -2.67 ± 3.1
3 | CCC/C=C\CO | 2 ± 11 | 2 ± 5.3 | -7.33 ± 4.6 | 2 ± 3.6 | 0.667 ± 3.1 | 6 | 2.67 ± 4.2
4 | CC(=O)CC/C=C(\C)CCC=C(C)C [Geranylacetone] | -2 ± 2 | -2 ± 2 | -1.33 ± 4.2 | 0 ± 4.3 | -3.33 ± 5.8 | -2 | 0 ± 2.8
5 | CCc1ccc(O)c(OC)c1 [4-Ethylguaiacol] | 1.33 ± 3.1 | 0.667 ± 2.3 | 5.33 ± 1.1 | 4 ± 5.4 | -2 ± 5.3 | -8 | 0.667 ± 3.1
6 | CC(=O)c1ccccc1 [Acetophenone] | 0 ± 5.3 | -3.33 ± 4.2 | -0.667 ± 2.3 | 1.5 ± 1 | -4.67 ± 3.1 | 4 | 1.33 ± 10
